The record followed here is PubChem BioAssay (NCATS).

Structures are written as SMILES. Values joined by “and” are separate entries in the source; they are usually repeats but may differ in a detail not shown here. Equal values may be shown once. Records with an inconclusive call do not appear. Active and inactive are the calls of the source. Unless noted, calls come from the whole dose curve; as a rule, active = well fitted curve in the direction sought with a large enough effect; inconclusive = small, poorly fitted or top-dose-only effect, or another doubt; inactive = no such curve, though single readings can be large; an effect the other way counts as inactive or inconclusive.

Assay [1] deals with Arylsulfatase A (Homo sapiens) (UniProt P15289). As to the kind of experiment: qHTS screen for enhancers of Arylsulfatase A (ASA1): LOPAC Validation Assay (AID 720538). Note: 0% is about no effect. The gist of the method:
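Cell-based enhancement test: residual ASA activity in SV40-transformed I179S patient fibroblasts is measured by pNCS turnover (0.5mM final, 14h, room temperature) following 48h compound incubation; higher fluorescence indicates activation.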
(In general: In qHTS, concentration-response curves come from the screen itself.)

Assay [2] in a line: qHTS for compounds that reverse cellular toxicity of Amyloid beta (A-beta) peptide in yeast: LOPAC Validation Assay (AID 720559).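 Note: plate controls were DMSO for no effect and equimolar ferric chloride plus clioquinol rescue for full effect.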 The method, boiled down: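 Here, A-beta-toxic yeast grow with test compounds at 30 C for 48 hr before optical density at 600 nm is recorded; data are normalized against DMSO and the FeCl3-clioquinol control.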
A short description of assay [3]: qHTS for Activators of Parkin Expression: LOPAC Validation Assay (NLuc Reporter) (AID 720572;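 note: 0% = DMSO and 100% = positive control compound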). The method, boiled down: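 Neuronal cells with a Parkin promoter-driven FLuc/NLuc coincidence reporter were treated 24 h at 37 C in 7-point dose response (LOPAC). NLuc luminescence read after FLuc; signals normalized to DMSO and positive control (100%).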
Assay [4] can be described thus: qHTS for Activators of Parkin Expression: LOPAC Validation Assay (FLuc Reporter) (AID 720573;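 note: 0% = DMSO and 100% = positive control compounds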). The gist of the method: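 Readout is FLuc luminescence from neuronal reporter cells (Parkin promoter, FLuc plus NLuc) after 24 h compound exposure in dose response. Values normalized to neutral DMSO and positive-control compounds.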
Assay [5] has as its target T1, Hexokinase-4 (Homo sapiens) + Glucokinase regulatory protein (Homo sapiens) (UniProt P35557+Q14397). As to the kind of experiment: qHTS assay for inhibitors of recombinant human GCK-GKRP interaction: Diaphorase-coupled assay (AID 743205). The method, boiled down: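 Signal derives from resorufin generated by diaphorase, linked to GCK turnover of glucose (5 mM) and ATP (0.4 mM). Enzyme complex was added after a 20-minute compound preincubation and monitored for 30 minutes.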

In assay [6] the target is T1, Hexokinase-4 (Homo sapiens) + Glucokinase regulatory protein (Homo sapiens). Briefly: qHTS assay for inhibitors of recombinant human GCK-GKRP interaction: ADP-Glo assay (AID 743206).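 Note: plate controls were DMSO plus enzyme for no effect and no enzyme for full effect.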 The gist of the method: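 GST-GCK and FLAG-GKRP (15 nM each in the dispensed mix, with 2 uM S6P) react with 0.4 mM ATP and 5 mM glucose (final) in Hepes pH 7.6 for 60 min at room temperature. ADP is measured by ADP-Glo luminescence.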

The target is the same in assay [7]. As to the kind of experiment: qHTS assay for inhibitors of recombinant human GCK-GKRP interaction: HTRF assay (AID 743207).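 Note: 0% = DMSO with GCK present and -100% = DMSO wells lacking GCK.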 The method, boiled down:
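Titration screening format: recombinant GST-GCK and FLAG-GKRP at 5 nM, S6P at 2 uM, labelled anti-tag antibodies, 60 min at RT, dual-wavelength HTRF readout.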

A short description of assay [8]: qHTS Assay for Identifying Gametocytocidal Compounds (AID 743244).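 For max response: % is set by controls: 0 for no effect and ±100 for the full control effect; actives lower the fluorescent signal which means gametocytes are killed.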 Note: potency is the fitted concentration of half-maximal effect. The note with it: P. falciparum 3D7 stage III-V gametocytes, alamarBlue, 72 h; max response: stronger effect = lower value. The method, boiled down: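 In this qHTS viability screen, late-stage 3D7 gametocytes are incubated with compound for 72 h, then with alamarBlue for 24 h; reduced resorufin fluorescence marks killing.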

A short description of assay [9]: qHTS profiling of the MIPE4 collection as inhibitors of Plasmodium falciparum (3D7) proliferation (AID 743344; call rule not given here;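 note: scaled between DMSO vehicle wells and 0.29 µM artemisinin as full inhibition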). The note with it: P. falciparum 3D7 in erythrocytes, SYBR Green DNA fluorescence, 72 h; at 28.5 µM (top of the series). The method, boiled down:
(§1)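 Erythrocytes infected with P. falciparum (0.3% parasitemia, 2.5% hematocrit) incubated with compounds 72 h at 37 C, 5% CO2. Lysis with saponin/Triton buffer containing SYBR Green I, overnight at room temperature in the dark; DNA fluorescence (485/535 nm) normalised to 0.29 uM artemisinin and DMSO.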

Assay [10] can be described thus: qHTS profiling of the MIPE4 collection as inhibitors of Plasmodium falciparum (DD2) proliferation (AID 743345; call rule not given here). The note with it: P. falciparum Dd2 in erythrocytes, SYBR Green DNA, 72 h; at 28.5 µM (top of the series). The gist of the method:
as §1

The nature of assay [11]: qHTS assay for small molecule agonists of the antioxidant response element (ARE) signaling pathway measured by Nrf2-dependant transcriptional activity (AID 720636; active = well fitted curve in the direction sought with a large enough effect in the repeat runs; an effect the other way counts as inactive or inconclusive;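 note: HepG2 cells with an ARE-driven luciferase reporter; % of control where 0% means no effect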). The gist of the method: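 Reporter gene assay, HepG2 ARE-luc: 16 hr compound, 37 C, 5% CO2; read-out luciferase luminescence.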
Assay [12] can be described thus: qHTS assay for small molecule agonists of the antioxidant response element (ARE) signaling pathway measured by Nrf2-dependant transcriptional activity - cell viability counter screen (AID 720653; active = well fitted curve in the direction sought with a large enough effect in the repeat runs; an effect the other way counts as inactive or inconclusive; note: % is set by controls: 0 for no effect and ±100 for the full control effect). The note with it: ARE-bla HepG2 viability, CellTiter-Glo ATP luminescence, 16 h; stronger effect = lower value. The method, boiled down:
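ARE-bla HepG2 cells treated with compounds for 16 h at 37C; this counter screen measures viability as intracellular ATP by CellTiter-Glo luminescence after 30 min at room temperature.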

Assay [13] in a line: qHTS assay for cell viability of HEK293 cells (AID 743288). Note: % is set by controls: 0 for no effect and ±100 for the full control effect; nearly all actives have a fitted effect of over 50% in size. Conditions: ATP luminescence (CellTiter-Glo), 18 h; max response: stronger effect = lower value. The gist of the method:
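Luminescent ATP quantitation served as the viability read-out. Cells (parental HEK293, 2,000/well) received compounds after at least 5 h at 37 C and were exposed for 18 h before a 30 min room-temperature reagent step.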

Assay [14] is described as follows: qHTS assay for cell viability of the p53RE-bla HCT-116 cell line (AID 743292). Note: % is set by controls: 0 for no effect and ±100 for the full control effect; nearly all actives have a fitted effect of over 55% in size. The method, boiled down:
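Readout: CellTiter-Glo luminescence after 30 min RT. Treatment: compounds in DMSO, 16 h, 37 C. Cells: CellSensor p53RE-bla HCT-116, 4,000/well, preincubated 5 h.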

T1 sequence (P35557 whole entry, looked up): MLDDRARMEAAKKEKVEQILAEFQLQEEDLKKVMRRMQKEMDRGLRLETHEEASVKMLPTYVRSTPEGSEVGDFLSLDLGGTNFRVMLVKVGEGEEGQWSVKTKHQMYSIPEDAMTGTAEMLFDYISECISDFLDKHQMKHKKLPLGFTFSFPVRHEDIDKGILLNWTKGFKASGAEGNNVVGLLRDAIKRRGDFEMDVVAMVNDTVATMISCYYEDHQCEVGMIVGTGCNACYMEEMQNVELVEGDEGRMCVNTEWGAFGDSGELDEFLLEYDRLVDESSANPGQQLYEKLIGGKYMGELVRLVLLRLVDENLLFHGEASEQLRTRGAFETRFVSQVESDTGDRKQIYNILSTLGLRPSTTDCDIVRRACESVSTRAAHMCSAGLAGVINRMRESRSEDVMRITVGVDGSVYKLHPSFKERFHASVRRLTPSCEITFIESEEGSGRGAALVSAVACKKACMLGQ
T1 sequence (Q14397 whole entry, looked up): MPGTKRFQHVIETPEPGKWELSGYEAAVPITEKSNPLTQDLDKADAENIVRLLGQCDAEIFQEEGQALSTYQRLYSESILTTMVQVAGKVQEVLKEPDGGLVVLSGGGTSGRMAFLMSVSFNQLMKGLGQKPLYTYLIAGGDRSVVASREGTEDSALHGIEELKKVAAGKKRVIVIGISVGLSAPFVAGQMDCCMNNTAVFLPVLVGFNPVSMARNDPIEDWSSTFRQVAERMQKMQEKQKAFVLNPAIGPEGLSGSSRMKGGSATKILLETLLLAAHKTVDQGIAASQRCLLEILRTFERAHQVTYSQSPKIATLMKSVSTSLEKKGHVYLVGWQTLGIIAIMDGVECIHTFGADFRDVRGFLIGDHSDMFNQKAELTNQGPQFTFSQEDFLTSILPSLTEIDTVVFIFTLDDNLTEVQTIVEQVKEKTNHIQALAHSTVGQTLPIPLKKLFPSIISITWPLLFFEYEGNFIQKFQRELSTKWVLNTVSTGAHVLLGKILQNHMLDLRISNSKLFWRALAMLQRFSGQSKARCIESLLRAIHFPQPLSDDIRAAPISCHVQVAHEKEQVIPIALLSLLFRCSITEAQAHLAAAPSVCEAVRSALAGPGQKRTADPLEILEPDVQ
Sequence of Arylsulfatase A (Homo sapiens) (P15289 whole entry, looked up): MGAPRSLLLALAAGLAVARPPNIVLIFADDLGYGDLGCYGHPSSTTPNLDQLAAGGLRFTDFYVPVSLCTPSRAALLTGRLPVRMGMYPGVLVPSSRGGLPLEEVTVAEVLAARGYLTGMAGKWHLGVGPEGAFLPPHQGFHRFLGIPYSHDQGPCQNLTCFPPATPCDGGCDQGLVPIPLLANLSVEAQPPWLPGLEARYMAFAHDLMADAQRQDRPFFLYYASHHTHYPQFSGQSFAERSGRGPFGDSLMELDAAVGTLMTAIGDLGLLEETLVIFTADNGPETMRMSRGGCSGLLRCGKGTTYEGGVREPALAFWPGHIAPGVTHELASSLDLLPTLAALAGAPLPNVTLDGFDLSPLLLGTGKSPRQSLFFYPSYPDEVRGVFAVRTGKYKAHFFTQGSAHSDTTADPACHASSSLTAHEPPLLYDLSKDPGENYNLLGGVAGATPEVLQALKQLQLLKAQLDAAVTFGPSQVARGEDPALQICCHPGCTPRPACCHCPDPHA

For `COC(=O)C1=CCCN(C)C1`, the Potency result in [1] and in assay [3] was “inactive” in each case. Besides, the compound was classed as inactive in assay [2], in [4], in assay [5], in assay [6] and in assay [7]. In [8], the max response was 7.57% (inactive) and 6.37% (inactive). This compound yielded a parasite growth, % of DMSO control in assay [9] of 75.8%. This compound showed a parasite growth remaining, % of DMSO control (lower = more inhibition) in [10] of 98.7%.
Take `C=CCOC(Cn1ccnc1)c1ccc(Cl)cc1Cl` (centres undefined): the Potency entry in [11] is “inactive”. Also, the max response was -15.2% (inactive) and -7.32% (inactive) in [12]; -18.6% (inactive) and -17% (inactive) in assay [13]. For the same compound, in assay [14], the outcome was inactive.
For the compound `COCC(=O)N(c1c(C)cccc1C)C(C)C(=O)OC` (centres undefined), in assay [11], the Potency result was “inactive”. The max response is -4.71% (inactive) in assay [12], -6.72% (inactive) in assay [8] and -7.89% (inactive) in assay [13]. The outcome in assay [14] was inactive.
Turning to `O=c1n(Cl)c(=O)n(Cl)c(=O)n1Cl`, the Potency entry in assay [11] is “inactive”. Further, the max response in [12] was -3.02% (inactive); in assay [8] it was -4.5% (inactive); in assay [13], 2.76% (inactive). Also, the compound was called inactive in assay [14].
For the compound `N#Cc1nn(-c2c(Cl)cc(C(F)(F)F)cc2Cl)c(N)c1S(=O)C(F)(F)F` (centres undefined), the Potency entry in assay [11] is “inactive”. Further, the max response in assay [12] was -35.8% (inactive); in assay [8], 6.82% (inactive); in assay [13], -24.4% (inactive). Moreover, in [14], the outcome was inactive.
Regarding `NC(N)=NC(=O)c1nc(Cl)c(N)nc1N`, the Potency entry in [1] is “inactive”. The max response in assay [8] was 25% (inactive). Also, the parasite growth, % of DMSO control in assay [9] stood at 116%. The compound also had a parasite growth remaining, % of DMSO control (lower = more inhibition) in [10] of 94%.
Turning to `NC(=O)CN1CCCC1=O`, the Potency entry in assay [1] and in assay [3] was “inactive” each time. The compound was called inactive in assay [2], in assay [4], in assay [5], in [6] and in assay [7]. Moreover, the max response in assay [8] is 0.359% (inactive) and -8.59% (inactive).
Consider `Oc1ccc(Cl)cc1Sc1cc(Cl)ccc1O`, for which the Potency entry in [11] is “inactive”.
Consider `CC[C@H]1CN2CCc3cc(OC)c(OC)cc3[C@@H]2C[C@@H]1C[C@H]1NCCc2cc(OC)c(OC)cc21`, for which, in [4], the result was inactive. For the same compound, in assay [8], the Potency was 1410 nM (active).
Take `CCNc1nc(Cl)nc(NCC)n1`: the Potency result in assay [11] was “inactive”. Besides, the max response in assay [12] is 2.17% (inactive); in assay [8] it was 2.85% (inactive); in assay [13], -8% (inactive). The call in [14] was inactive.
